Screening results: PubChem, several laboratories
In the library only some 2.2% were active in any assay of this set; here they are far more common.
HSP90 refold inh: blocks HSP90-mediated luciferase refolding in reticulocyte lysate | Rabbit reticulocyte lysate, luciferase refolding luminescence, 3 h | inhibition, % at 5.6 µM | 290,000 tested, 0.91% active;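 active means inhibition above the screen-wide mean plus 3 SD, computed separately per campaign, cut at about 16% in these data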;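 further: 0% = DMSO wells and 100% = 60 µM geldanamycin wells; inhibitors lower the luminescence because luciferase stays unfolded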
TROY signal inh: inhibitors of TROY-dependent NF-kB signaling | AID 1347056 | Q293 LMP1-TROYcd NF-kB luciferase reporter, 4 h | 360,000 tested, 0.98% active | inhibition, % at 10 µM;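 active means compounds whose plate-normalised and pattern-corrected inhibition of the luciferase reporter signal at the single screening dose is 50% or more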
LGR2 inh: blocks bursicon-induced cAMP signaling via Drosophila LGR2; HEK293 LGR2, CRE-luciferase, bursicon-stimulated, 4 h; inhibition, % at 9.99 µM; 380,000 tested, 0.35% active; AID 720647;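 active means drop in luminescence signal, shown as inhibition above about 50% in the replicate tests, limit read from the data, passing the limit was not always enough; inconclusive means probably only some replicates passing the limit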;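 further: agonist challenge used bursicon conditioned medium at about half maximal strength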
TWEAK-Fn14 inh: blocks TWEAK-Fn14 interaction in a reporter cell assay | 360,000 tested, 2% active | TWEAK-stimulated Fn14 reporter cells, luciferase luminescence, 8 h | inhibition, % at 10 µM; in the data active means inhibition above about 50%
HSP90 inh confirm: confirmation of HSP90 inhibitors; shares compounds with HSP90 refold inh; rabbit reticulocyte lysate, luciferase refolding luminescence, 3 h; inhibition, % at 5.9 µM; 2,300 tested, 64% active; AID 1846; in the data active means inhibition above about 18%;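 further: 0% = vehicle wells and 100% = reference inhibitor wells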
FLuc counter: blocks native firefly luciferase in HSP90 counter-screen; shares compounds with HSP90 refold inh; purified native firefly luciferase, luminescence; inhibition, % at 5.9 µM; 2,300 tested, 48% active;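 active means inhibition above the mean inhibition of all tested sample wells plus 3 SD, cut at about 10% in these data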;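 further: 0% = DMSO with luciferase and 100% = wells lacking luciferase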
Target sequence (P08659 whole entry, looked up): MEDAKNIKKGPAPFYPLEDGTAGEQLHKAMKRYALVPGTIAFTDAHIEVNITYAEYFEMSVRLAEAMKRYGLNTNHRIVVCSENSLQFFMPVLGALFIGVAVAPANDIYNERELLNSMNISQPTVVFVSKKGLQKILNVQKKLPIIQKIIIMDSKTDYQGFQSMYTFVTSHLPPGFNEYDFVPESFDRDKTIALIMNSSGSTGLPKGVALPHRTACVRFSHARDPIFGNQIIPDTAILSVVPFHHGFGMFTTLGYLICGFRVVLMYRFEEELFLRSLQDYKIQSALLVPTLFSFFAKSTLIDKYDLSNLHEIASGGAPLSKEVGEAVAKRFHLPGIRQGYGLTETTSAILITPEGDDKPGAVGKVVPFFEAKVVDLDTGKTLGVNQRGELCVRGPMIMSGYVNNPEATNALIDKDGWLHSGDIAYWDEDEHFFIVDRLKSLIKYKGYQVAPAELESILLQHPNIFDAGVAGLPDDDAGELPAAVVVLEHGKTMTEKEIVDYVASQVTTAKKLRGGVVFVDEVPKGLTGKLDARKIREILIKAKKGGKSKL
Numbers without * were called inactive.

CCCC(=O)Nc1ccc(Cl)c(-c2nc3ncccc3o2)c1 was read as HSP90 refold inh 23*, TROY signal inh -45, LGR2 inh -6, TWEAK-Fn14 inh -17, HSP90 inh confirm -7 and FLuc counter -11.
Screening Cc1ccc(C(=O)Nc2ccc(C(=O)O)cc2NC(=O)c2ccc(C)cc2)cc1 returned HSP90 refold inh 60*, TROY signal inh 13, LGR2 inh 7, TWEAK-Fn14 inh 41, HSP90 inh confirm 55* and FLuc counter 37*.
Screening O=C(O)c1cccc(NC(=S)NC(=O)c2ccc3ccccc3c2)c1 returned HSP90 refold inh 64*, TROY signal inh -31, LGR2 inh -38, TWEAK-Fn14 inh 20, HSP90 inh confirm 71* and FLuc counter 49*.
`N#CC1(NC(=O)COC(=O)c2ccccc2[N+](=O)[O-])CCCCC1` gave TROY signal inh -31, LGR2 inh -1 and TWEAK-Fn14 inh -14.
`CCCc1cc(=O)oc2cc(OCC(=O)NCC3CCC(C(=O)O)CC3)ccc12` (stereo unspecified) gave HSP90 refold inh 25*, TROY signal inh -1, LGR2 inh 12, TWEAK-Fn14 inh -5, HSP90 inh confirm 0 and FLuc counter -5.
`O=C(CC(Nc1ccccc1)C(=O)O)c1ccccc1` (stereo unspecified) gave TROY signal inh -25 and TWEAK-Fn14 inh 6.
`Cc1ccc(C(=O)Nc2nc3ccccc3[nH]2)cc1` gave HSP90 refold inh 86*, TROY signal inh 71*, LGR2 inh 89*, TWEAK-Fn14 inh 97*, HSP90 inh confirm 89* and FLuc counter 85*.
`Cc1cc(/C=C2/NC(=O)N(Cc3ccccc3F)C2=O)c(C)n1C(C)C` gave HSP90 refold inh -2, TROY signal inh 16, LGR2 inh 10 and TWEAK-Fn14 inh 32.
`COc1ccc(/C=C/C(=O)OC2CCCCC2CN(C)C)cc1` (stereo unspecified) gave HSP90 refold inh 21*, TROY signal inh 7, LGR2 inh 19, TWEAK-Fn14 inh 6, HSP90 inh confirm 1 and FLuc counter -4.
COc1ccc(S(=O)(=O)N(C)C[C@@H]2Oc3c(NC(=O)Nc4ccc5c(c4)OCO5)cccc3C(=O)N([C@H](C)CO)C[C@H]2C)cc1 was read as LGR2 inh 29.
Cc1ccccc1Nc1nc(-c2sc(NC(=O)c3cccc(Cl)c3)nc2C)cs1 was read as HSP90 refold inh 78*, HSP90 inh confirm 52* and FLuc counter -6.
COc1ccc(S(=O)(=O)Nc2ccc3c(c2)C(=O)N([C@H](C)CO)C[C@@H](C)[C@@H](CN(C)C(=O)Nc2ccc(C(F)(F)F)cc2)O3)cc1 was read as LGR2 inh 16.
`Nc1cc2nn(-c3ccccc3)nc2cc1Cl` gave HSP90 refold inh 43*, TROY signal inh -24, TWEAK-Fn14 inh -5, HSP90 inh confirm 18* and FLuc counter -8.
COc1ccc(C(=O)Sc2ccc(C)cc2)cc1OC was read as HSP90 refold inh 4, TROY signal inh 1 and TWEAK-Fn14 inh 28.
For COc1ccc(OC(C)C(=O)Nc2cccc(OC)c2)cc1 (stereo unspecified) the results were HSP90 refold inh 17*, TROY signal inh 12, TWEAK-Fn14 inh 17, HSP90 inh confirm -8 and FLuc counter -8.
For Cc1c(C(=O)O)cccc1-c1ccc(/C=C2\SC(=O)NC2=O)o1 the results were HSP90 refold inh 29*, TROY signal inh -30, LGR2 inh 26, TWEAK-Fn14 inh -10, HSP90 inh confirm 39* and FLuc counter 17*.
For O=C(Nc1cc(F)ccc1F)N[C@H]1CC[C@H](CCn2cc(C3CC3)nn2)O[C@H]1CO the results were LGR2 inh 12.
Screening Cc1ccc(S(=O)(=O)Nc2ccc3c(c2)C(=O)N([C@@H](C)CO)C[C@H](C)[C@H](CN(C)S(=O)(=O)c2c(C)noc2C)O3)cc1 returned LGR2 inh 15.
For Cc1ccc(Nc2nc(-c3sc(N)nc3C)cs2)cc1 the results were HSP90 refold inh 39*, TROY signal inh -28, LGR2 inh -22, TWEAK-Fn14 inh -24, HSP90 inh confirm -2 and FLuc counter -18.
`CCN(CC)c1ccc2cc(/C(N)=N/NC(=O)c3cccs3)c(=O)oc2c1` gave HSP90 refold inh 22*, HSP90 inh confirm 4 and FLuc counter -1.
`CN1C(=O)Nc2cccc3cccc1c23` gave HSP90 refold inh 21*, TROY signal inh 20, LGR2 inh -13, TWEAK-Fn14 inh 18, HSP90 inh confirm 0 and FLuc counter -4.
`Oc1c(C=Nc2ccc(Cl)cn2)sc2ccccc12` gave HSP90 refold inh 24*, TROY signal inh 11, LGR2 inh -18, TWEAK-Fn14 inh -3, HSP90 inh confirm 42* and FLuc counter 18*.
Cc1cc2ncc(-c3cccs3)nc2cc1C was read as HSP90 refold inh 35*, TROY signal inh 12, LGR2 inh 71*, TWEAK-Fn14 inh 71*, HSP90 inh confirm 61* and FLuc counter 59*.
For CO[C@@H]1CN(C)C(=O)c2cc(NC(=O)c3cnccn3)ccc2OC[C@@H](C)N(CC2CC2)C[C@@H]1C the results were LGR2 inh -1.
For Cc1ccc(S(=O)(=O)Nc2ccc3c(c2)C(=O)N([C@H](C)CO)C[C@@H](C)[C@@H](CN(C)C(=O)Nc2ccc4c(c2)OCO4)OCCCC[C@H](C)O3)cc1 the results were LGR2 inh 5.
Screening O=C(Nc1ccc(NC(=O)c2ccccc2F)cn1)c1ccco1 returned HSP90 refold inh 28*, TROY signal inh 23, LGR2 inh 35, TWEAK-Fn14 inh 53*, HSP90 inh confirm 52* and FLuc counter 36*.
`CSCCC(NC(=O)C1CCCCC1)c1nc2ccccc2[nH]1` (stereo unspecified) gave HSP90 refold inh -5, TROY signal inh 9, LGR2 inh 18 and TWEAK-Fn14 inh -3.
Screening CN(C)c1ccc(C(=S)NCc2ccco2)cc1 returned HSP90 refold inh 57*, TROY signal inh -27, TWEAK-Fn14 inh 63*, HSP90 inh confirm 65* and FLuc counter 38*.
`O=C(C[C@@H]1C=C[C@H](NC(=O)Nc2ccc3c(c2)OCO3)[C@H](CO)O1)NCCCN1CCOCC1` gave LGR2 inh 20.
Screening C[C@@H]1CN([C@H](C)CO)C(=O)c2cc(NC(=O)Nc3ccccc3)ccc2O[C@H]1CN(C)S(C)(=O)=O returned LGR2 inh 13.
For CCOc1ccc(NC(=O)c2ccccn2)cc1 the results were HSP90 refold inh 83*, TROY signal inh 72*, LGR2 inh 95*, TWEAK-Fn14 inh 95*, HSP90 inh confirm 88* and FLuc counter 80*.
